Outcome and AC50 data for four molecules are collected here from PubChem BioAssay (EPA / NIEHS).

Read-out in test [1]: C-C motif chemokine 2 (Homo sapiens) (UniProt P13500)
Nature of the test: BSK_KF3CT_MCP1: BioMAP Diversity Plus: KF3CT Assay for Monocyte Chemoattractant Protein 1 (MCP1/CCL2) Biomarker Activity (AID 2283073). Conditions: primary human keratinocytes with fibroblasts; actives raise or lower the signal. In a few lines:
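Human keratinocyte plus foreskin fibroblast primary co-culture exposed to chemical for 24 h. MCP-1 levels measured by ELISA. Bidirectional curve fitting relative to DMSO negative control as baseline.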

Read-out in test [2]: Matrix Metallopeptidase 9 (MMP9), MMP9 (gene 4318)
Nature of the test: BSK_KF3CT_MMP9: BioMAP Diversity Plus: KF3CT Assay for Matrix Metallopeptidase 9 (MMP9) Biomarker Activity (AID 2283074).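 As to AC50: MMP9 protein level quantified by ELISA in the co-culture.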 The conditions noted are these: primary human keratinocytes with fibroblasts; actives raise or lower the signal. In a few lines: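 Values come from bidirectional fitting relative to DMSO of MMP-9 levels, which were measured by ELISA. Measurements were taken 24 h after chemical dosing of a keratinocyte and foreskin fibroblast co-culture.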

Read-out in test [3]: urokinase plasminogen activator (uPA), PLAU (gene 5328)
Nature of the test: BSK_KF3CT_uPA: BioMAP Diversity Plus: KF3CT Assay for urokinase plasminogen activator (uPA) Biomarker Activity (AID 2283075). The conditions noted are these: primary human keratinocytes with fibroblasts; actives raise or lower the signal. Summed up: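 Values derive from bidirectional fitting against DMSO controls. Keratinocyte/foreskin fibroblast co-cultures received chemical; 24 h later uPA was detected by ELISA, with SRB total-protein staining in parallel wells for overt cytotoxicity.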

Read-out in test [4]: E-selectin (Homo sapiens) (UniProt P16581)
Nature of the test: BSK_LPS_Eselectin: BioMAP Diversity Plus: LPS Assay for Eselectin Biomarker Activity (AID 2283077). Conditions: primary human HUVEC with PBMC; actives raise or lower the signal. Summed up: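 Human umbilical vein endothelial cells co-cultured with peripheral blood mononuclear cells under LPS stimulation; E-selectin measured by ELISA 24 h after chemical dosing. Activity fitted bidirectionally against DMSO as negative control and baseline.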

Read-out in test [5]: Interleukin-8 (IL8), CXCL8 (gene 3576)
Nature of the test: BSK_LPS_IL8: BioMAP Diversity Plus: LPS Assay for Interleukin-8 (IL8) Biomarker Activity (AID 2283078). Conditions: primary human HUVEC with PBMC; actives raise or lower the signal. In a few lines:
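Human umbilical vein endothelial cells co-cultured with PBMC were stimulated with LPS; IL-8 levels were measured by ELISA 24 h after chemical dosing. Activity was fitted bidirectionally against DMSO as negative control and baseline.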

Test [6] in a line: BSK_LPS_SRB: Viability Assessment in the BioMAP Diversity Plus: LPS Assay (AID 2283079).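 Also: total protein by sulforhodamine B absorbance as a cytotoxicity measure; measured one day after compound addition; fitted in both directions against DMSO so loss or gain of signal counts.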 Conditions: primary human HUVEC with PBMC. Summed up:
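Human umbilical vein endothelial cells co-cultured with PBMC (LPS system) were dosed for 24 h. Total protein was stained with 0.1% sulforhodamine B after 10% TCA fixation, read at 560 nm, and fitted bidirectionally against DMSO baseline.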

Read-out in test [7]: Interleukin-1 alpha (IL1a), IL1A (gene 3552)
Nature of the test: BSK_LPS_IL1a: BioMAP Diversity Plus: LPS Assay for Interleukin-1 alpha (IL1a) Biomarker Activity (AID 2283080). Conditions: primary human HUVEC with PBMC; actives raise or lower the signal. In a few lines: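 Human umbilical vein endothelial cells co-cultured with peripheral blood mononuclear cells were LPS-stimulated and exposed to test chemicals for 24 h. IL-1 alpha was quantified by ELISA, with bidirectional curve fitting against DMSO as the negative control and baseline.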

Read-out in test [8]: Monocyte Chemoattractant Protein-1 (MCP1), CCL2 (gene 6347)
The experiment in a line: BSK_LPS_MCP1: BioMAP Diversity Plus: LPS Assay for Monocyte Chemoattractant Protein-1 (MCP1) Biomarker Activity (AID 2283081). The conditions noted are these: primary human HUVEC with PBMC; actives raise or lower the signal. Summed up:
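HUVEC plus PBMC co-culture (human primary cells, LPS system) exposed to test chemical for 24 h; MCP-1 measured by ELISA. Bidirectional curve fitting against DMSO baseline; parallel SRB total-protein staining flags overt cytotoxicity.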

A short description of test [9]: BSK_LPS_PGE2: BioMAP Diversity Plus: LPS Assay for Prostaglandin E2 (PGE2) Biomarker Activity (AID 2283082). Conditions: primary human HUVEC with PBMC; actives raise or lower the signal. In a few lines:
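PGE2 release measured by ELISA in an LPS-activated co-culture of human umbilical vein endothelial cells and peripheral blood mononuclear cells, read at 24 h post-dosing. DMSO served as baseline for bidirectional curve fitting.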

Read-out in test [10]: Macrophage colony-stimulating factor (MCSF), CSF1 (gene 1435)
Nature of the test: BSK_LPS_MCSF: BioMAP Diversity Plus: LPS Assay for Macrophage colony-stimulating factor (MCSF) Biomarker Activity (AID 2283083). The conditions noted are these: primary human HUVEC with PBMC; actives raise or lower the signal. In a few lines: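 Human umbilical vein endothelial cells co-cultured with peripheral blood mononuclear cells were exposed to compound for 24 h. M-CSF levels were measured by ELISA, and bidirectional curve fitting used DMSO as the negative control and baseline.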

Read-out in test [11]: Tissue Factor, F3 (gene 2152)
Nature of the test: BSK_LPS_TissueFactor: BioMAP Diversity Plus: LPS Assay for Tissue Factor Biomarker Activity (AID 2283084). Conditions: primary human HUVEC with PBMC; actives raise or lower the signal. In a few lines:
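Human umbilical vein endothelial cells co-cultured with peripheral blood mononuclear cells were dosed and stimulated with LPS. Cell-surface CD142 was quantified by ELISA at 24 h. Activity was fitted bidirectionally against DMSO baseline.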

Read-out in test [12]: Tumor necrosis factor (Homo sapiens) (UniProt P01375)
The experiment in a line: BSK_LPS_TNFa: BioMAP Diversity Plus: LPS Assay for Tumour Necrosis Factor alpha (TNFa) Biomarker Activity (AID 2283085).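 As to AC50: TNFa protein level quantified by ELISA in the co-culture.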 The conditions noted are these: primary human HUVEC with PBMC; actives raise or lower the signal. In a few lines: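 TNFa was quantified by ELISA in LPS-activated co-cultures of human endothelial cells and PBMC, 24 h post-dosing. Both increases and decreases versus DMSO were fitted.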

Read-out in test [13]: Vascular cell adhesion molecule 1 (VCAM1), VCAM1 (gene 7412)
Nature of the test: BSK_LPS_VCAM1: BioMAP Diversity Plus: LPS Assay for Vascular cell adhesion molecule 1 (VCAM1) Biomarker Activity (AID 2283086). Conditions: primary human HUVEC with PBMC; actives raise or lower the signal. In a few lines: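 VCAM-1 quantified by ELISA in an LPS-activated co-culture of human endothelial cells and peripheral blood mononuclear cells, read 24 h post-treatment. Fitted in both directions versus DMSO; parallel SRB staining flags overt cytotoxicity.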

Read-out in test [14]: CD38, CD38 (gene 952)
The experiment in a line: BSK_SAg_CD38: BioMAP Diversity Plus: SAg Assay for CD38 Biomarker Activity (AID 2283087). The conditions noted are these: primary human HUVEC with PBMC; actives raise or lower the signal. In a few lines: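 CD38 quantified by ELISA (fluorescence) in a superantigen-activated endothelial cell–PBMC co-culture at 24 h post-dose. Activity fitted in both directions relative to DMSO; parallel SRB and Alamar Blue cytotoxicity read-outs.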

Read-out in test [15]: CD40, CD40 (gene 958)
Nature of the test: BSK_SAg_CD40: BioMAP Diversity Plus: SAg Assay for CD40 Biomarker Activity (AID 2283088). The conditions noted are these: primary human HUVEC with PBMC; actives raise or lower the signal. In a few lines:
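Human umbilical vein endothelial cells co-cultured with PBMC; CD40 levels measured by ELISA with fluorescence read-out 24 h after chemical dosing. Gain or loss of signal fitted bidirectionally against DMSO baseline.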

Read-out in test [16]: CD69, CD69 (gene 969)
Nature of the test: BSK_SAg_CD69: BioMAP Diversity Plus: SAg Assay for CD69 Biomarker Activity (AID 2283089). The conditions noted are these: primary human HUVEC with PBMC; actives raise or lower the signal. In a few lines:
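HUVEC co-cultured with PBMC were dosed with chemical, and CD69 was measured by ELISA with fluorescence read-out 24 h later. Bidirectional curve fitting used DMSO as negative control and activity baseline.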

Read-out in test [17]: Monocyte Chemoattractant Protein-1 (MCP1), CCL2 (gene 6347)
Nature of the test: BSK_SAg_MCP1: BioMAP Diversity Plus: SAg Assay for Monocyte Chemoattractant Protein-1 (MCP1) Biomarker Activity (AID 2283090). The conditions noted are these: primary human HUVEC with PBMC; actives raise or lower the signal. Summed up: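 Values derive from bidirectional fitting of ELISA-measured MCP1 against DMSO controls. Readings were taken 24 h after dosing human vascular endothelial cells co-cultured with peripheral blood mononuclear cells under superantigen stimulation.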

Read-out in test [18]: E-selectin (Homo sapiens) (UniProt P16581)
Nature of the test: BSK_SAg_Eselectin: BioMAP Diversity Plus: SAg Assay for Eselectin Biomarker Activity (AID 2283091). The conditions noted are these: primary human HUVEC with PBMC; actives raise or lower the signal. In a few lines: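 HUVEC co-cultured with PBMC, compound dosed then read at 24 h; E-selectin measured by ELISA. Activity fitted bidirectionally against DMSO as negative control and baseline.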

Read-out in test [19]: CD40, CD40 (gene 958)
The experiment in a line: BSK_LPS_CD40: BioMAP Diversity Plus: LPS Assay for CD40 Biomarker Activity (AID 2283076). Conditions: primary human HUVEC with PBMC; actives raise or lower the signal. Summed up:
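Primary human umbilical vein endothelial cells co-cultured with peripheral blood mononuclear cells, LPS-stimulated, were dosed with chemical and read 24 h later. CD40 levels were measured by ELISA and fitted bidirectionally against DMSO as negative control and baseline.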

Active and inactive are the calls of the source. The calls were made as follows: active = hit-call score of the fitted dose curve at least 0.9, where 1 is the maximum; inactive = score below 0.9.

Sequence of E-selectin (Homo sapiens) (P16581 whole entry, looked up): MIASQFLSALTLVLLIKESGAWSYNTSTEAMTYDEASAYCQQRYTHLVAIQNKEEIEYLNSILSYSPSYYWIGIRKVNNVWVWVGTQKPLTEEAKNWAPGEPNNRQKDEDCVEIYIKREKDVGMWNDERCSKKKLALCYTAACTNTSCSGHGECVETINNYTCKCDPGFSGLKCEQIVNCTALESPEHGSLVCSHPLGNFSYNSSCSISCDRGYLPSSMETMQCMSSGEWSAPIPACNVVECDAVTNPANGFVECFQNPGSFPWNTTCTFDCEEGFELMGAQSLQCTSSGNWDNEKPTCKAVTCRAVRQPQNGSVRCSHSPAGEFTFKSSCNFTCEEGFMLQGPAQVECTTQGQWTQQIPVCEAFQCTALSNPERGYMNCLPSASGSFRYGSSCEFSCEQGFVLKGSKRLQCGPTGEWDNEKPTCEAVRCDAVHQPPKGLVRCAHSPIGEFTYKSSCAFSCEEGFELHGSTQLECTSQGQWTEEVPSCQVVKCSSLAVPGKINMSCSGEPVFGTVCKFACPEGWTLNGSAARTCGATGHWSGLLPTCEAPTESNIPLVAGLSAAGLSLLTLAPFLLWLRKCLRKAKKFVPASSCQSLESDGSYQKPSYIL
Sequence of Tumor necrosis factor (Homo sapiens) (P01375 whole entry, looked up): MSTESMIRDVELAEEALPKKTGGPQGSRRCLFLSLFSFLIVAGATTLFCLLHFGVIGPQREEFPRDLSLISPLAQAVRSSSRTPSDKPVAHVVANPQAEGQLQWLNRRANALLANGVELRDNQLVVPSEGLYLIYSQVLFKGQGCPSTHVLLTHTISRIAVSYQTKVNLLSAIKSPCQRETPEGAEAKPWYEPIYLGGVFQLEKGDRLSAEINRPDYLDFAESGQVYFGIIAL

As for `C[C@]12CC[C@@H]3c4ccc(O)cc4CC[C@H]3[C@@H]1CCC2=O`, the outcome in test [1], in [2], in test [3], in test [5], in test [6] and in [7] was inactive. Moreover, the outcome in test [8], in test [9], in [10], in test [11], in test [12] and in test [13] was inactive. Moreover, the outcome in test [14], in test [15], in [16], in [17] and in test [18] was inactive. Further, in [4], the AC50 was 0.122 µM (active).
Turning to `CCCCCCCCCCCO`, the result in [1], in test [2], in test [3], in test [19], in test [4] and in test [5] was inactive. For the same molecule, the outcome in test [6], in [7], in test [8], in test [9], in test [10] and in [11] was inactive. The outcome in [12], in test [13], in [15], in [16], in test [17] and in test [18] was inactive.
For the molecule `O=C(O)Cc1cc(I)c(Oc2ccc(O)c(I)c2)c(I)c1`, the outcome in test [1], in test [3], in test [19], in [4], in test [5] and in test [6] was inactive. The outcome in test [7], in [8], in test [9], in [10], in test [11] and in test [13] was inactive. For the same molecule, the outcome in test [15], in test [16] and in test [17] was inactive. The AC50 is 20 µM (active) in test [2], 13 µM (active) in [12] and 20 µM (active) in [18].
As for `O=C(O)c1ccccc1C(=O)OCc1ccccc1`, the result in [1], in [2], in test [3], in test [4], in [5] and in test [6] was inactive. The result in [7], in [8], in [9], in test [10], in test [11] and in test [12] was inactive. The result in [13], in test [15], in test [16], in test [17] and in test [18] was inactive.
